Laboratory results from PMC7826789 (International Journal of Molecular Sciences, 2021).

Tests used:
PIP5K2B = tested on: T1, PIP5K2B; settings: Compound Concentration (nM):1000
T1 construct: gene PIP4K2B

PIP5K2C = tested on: T2, PIP5K2C; settings: Compound Concentration (nM):1000
T2 construct: gene PIP4K2C

PKAC-alpha = tested on: T3, PKAC-alpha; settings: Compound Concentration (nM):1000
T3 construct: gene PRKACA

PKAC-beta = tested on: T4, PKAC-beta; settings: Compound Concentration (nM):1000
T4 construct: gene PRKACB

PKMYT1 = settings: Compound Concentration (nM):1000
PKN1 = settings: Compound Concentration (nM):1000
PKN2 = settings: Compound Concentration (nM):1000
PKNB(M.tuberculosis) = settings: 1 µM
PLK1 = settings: Compound Concentration (nM):1000
PLK2 = settings: Compound Concentration (nM):1000
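Note: KINOMEscan scanMAX binding as percent activity remaining versus control; lower means stronger binding.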

SMILES | Percent Control (PIP5K2B) [%] | Percent Control (PIP5K2C) [%] | Percent Control (PKAC-alpha) [%] | Percent Control (PKAC-beta) [%] | Percent Control (PKMYT1) [%] | Percent Control (PKN1) [%] | Percent Control (PKN2) [%] | Percent Control (PKNB(M.tuberculosis)) [%] | Percent Control (PLK1) [%] | Percent Control (PLK2) [%]
NS(=O)(=O)c1ccc(N/N=C2\C(=O)Nc3ccc(-c4cnco4)cc32)cc1 [GW276655] | 69 | 100 | 88 | 94 | 95 | 100 | 87 | 78 | 77 | 83
CN1CCN(C(=O)c2ccc(NC(=O)Nc3ccc(N(C)c4ccnc(Nc5ccc(CS(C)(=O)=O)cc5)n4)cc3)cc2)CC1.Cl [GW830263A] | 17 | 0.9 | 100 | 100 | 96 | 70 | 100 | 87 | 100 | 100
CN(C)CCNC(=O)Nc1ccc(N(C)c2ccnc(Nc3ccc(CS(C)(=O)=O)cc3)n2)cc1.Cl [GW830900A] | 33 | 3.7 | 100 | 100 | 100 | 83 | 64 | 94 | 86 | 100
COc1cccc(-c2c[nH]c3c(N/N=C/c4ccncc4)ncnc23)c1 [GW814408X] | 100 | 9.1 | 100 | 100 | 100 | 100 | 100 | 99 | 95 | 100
CCS(=O)(=O)c1ccc(OC)c(Nc2ncc(-c3cccc(OC)c3)o2)c1 [GW580509X] | 91 | 11 | 100 | 100 | 100 | 100 | 100 | 100 | 92 | 86
NS(=O)(=O)c1ccc(N/N=C2\C(=O)Nc3ccc(C(=O)NCCc4c[nH]cn4)cc32)cc1 [GW300660X] | 100 | 48 | 100 | 100 | 100 | 100 | 80 | 92 | 100 | 75
COc1ccccc1-c1cc(/C=C2\C(=O)Nc3ncc(Br)cc32)cc(Br)c1O [GW442130X] | 100 | 100 | 95 | 100 | 100 | 100 | 36 | 74 | 95 | 100
Cl.O=C(O[C@H]1CN[C@H](C#Cc2cc3ncnc(Nc4ccc5c(cnn5Cc5ccccc5)c4)c3s2)C1)N1CCOCC1 [GSK200398A] | 100 | 98 | 100 | 93 | 96 | 88 | 69 | 91 | 76 | 92
COc1ccc(COc2ccc(Cc3cnc(N)nc3N)cc2OC)cc1 [GW632580X] | 100 | 100 | 91 | 100 | 100 | 82 | 100 | 69 | 100 | 100
COc1cc(C)c(N(C)C(=O)CN(C)C)cc1Nc1nc(Nc2cccc(F)c2C(N)=O)c2cc[nH]c2n1 [GSK2219385] | 100 | 92 | 100 | 100 | 78 | 89 | 88 | 63 | 81 | 100
Cl.O=C(Nc1ccc(Oc2ccc3[nH]c(NC(=O)c4ccco4)nc3c2)cc1)Nc1cc(C(F)(F)F)ccc1F [GW683134A] | 100 | 76 | 100 | 100 | 100 | 100 | 79 | 99 | 100 | 88
CCn1c(-c2nonc2N)nc2c(C#CC(C)(C)O)nc(OCCNC)cc21.Cl [GSK949675] | 100 | 78 | 21 | 16 | 100 | 9.3 | 100 | 0.7 | 100 | 100
CC(C)COC(=O)c1ccc2c(c1)/C(=C/Nc1ccc(S(N)(=O)=O)cc1)C(=O)N2 [GW416981X] | 100 | 65 | 100 | 100 | 100 | 100 | 71 | 86 | 100 | 59
O=C(Nc1n[nH]c2nc(-c3ccc(O)cc3)c(Br)cc12)C1CC1 [SB-725317] | 100 | 91 | 100 | 100 | 100 | 89 | 100 | 31 | 100 | 83
CC1=C(C(=O)Nc2ccc3[nH]ncc3c2)C(c2ccc3ccccc3c2)CC(=O)N1 (stereo not shown) [GSK270822A] | 100 | 83 | 64 | 68 | 90 | 45 | 76 | 87 | 73 | 100
NS(=O)(=O)c1ccc(Nc2ncc(-c3ccccc3)o2)cc1 [GW572399X] | 100 | 29 | 100 | 100 | 100 | 100 | 100 | 76 | 100 | 86
COc1cc(C=NNc2ncnc3c2cnn3-c2ccccc2)ccc1O [GW513184X] | 59 | 1.4 | 100 | 100 | 100 | 81 | 100 | 86 | 100 | 37
COc1ccc2c(-c3ccnc(Nc4cccc(OC(F)(F)F)c4)n3)cnn2n1 [GW810372X] | 100 | 32 | 100 | 100 | 100 | 100 | 76 | 82 | 91 | 100
Nc1ncnc2occ(-c3ccc(NC(=O)Nc4cc(C(F)(F)F)ccc4F)cc3)c12 [GW770249X] | 100 | 77 | 100 | 100 | 100 | 100 | 90 | 100 | 100 | 1.9
COC(=O)Nc1nc2ccc(Oc3ccc(NC(=O)Nc4cc(C(F)(F)F)ccc4F)cc3)cc2s1.Cl [GW693917A] | 100 | 96 | 100 | 95 | 95 | 82 | 57 | 70 | 67 | 96
C[C@@H](Oc1cc(-n2cnc3ccc(OC4CCN(C)CC4)cc32)sc1C(N)=O)c1ccccc1Cl [GSK579289A] | 52 | 75 | 100 | 100 | 81 | 72 | 57 | 35 | – | 13
C/C(Nc1ccc(S(N)(=O)=O)cc1)=C1/C(=O)Nc2ccccc21 [GW335962X] | 100 | 93 | 100 | 87 | 91 | 83 | 74 | 83 | 90 | 87
O=C1Nc2ccc(C(=O)c3ccco3)cc2C1=Cc1cc(Cl)c(O)c(Cl)c1 [GW406108X] | 95 | 65 | 100 | 100 | 100 | 83 | 63 | 90 | 49 | 27
CC1=C(C(=O)Nc2ccc3[nH]ncc3c2)C(c2ccc(Cl)c(Cl)c2)CC(=O)N1 (stereo not shown) [GSK299115A] | 99 | 82 | 81 | 63 | 77 | 39 | 65 | 85 | 70 | 100
CN(C)c1cc2c(Nc3ccc4c(cnn4Cc4ccccc4)c3)ncnc2cn1 [GW282974X] | 100 | 100 | 100 | 95 | 73 | 90 | 88 | 68 | 71 | 100
COc1cc(N2CCN(C(C)C)CC2)ccc1Nc1nc(Nc2ccc(F)cc2C(=O)NC[C@@H](O)CO)c2cc[nH]c2n1 [GSK1392956A] | 100 | 94 | 100 | 100 | 100 | 100 | 100 | 99 | 6.3 | 100
CCS(=O)(=O)c1ccc(OC)c(Nc2ncc(-c3cccc(F)c3)o2)c1 [GW621970X] | 99 | 3.8 | 100 | 100 | 100 | 100 | 68 | 100 | 96 | 93
Cl.O=S1CCN(Cc2ccc(-c3ccc4ncnc(Nc5ccc(OCc6ccccc6)c(F)c5)c4c3)o2)CC1 [GW576924A] | 100 | 63 | 100 | 100 | 100 | 100 | 100 | 100 | 100 | 100
NS(=O)(=O)c1ccc(N/N=C2\C(=O)Nc3ccc(Cl)cc32)cc1 [GW280670X] | 98 | 81 | 100 | 100 | 100 | 100 | 97 | 100 | 100 | 100
